# Assay outcomes as filed in PubChem.
# TGFb SMAD3 inh: TGF-b pathway inhibition; HepG2 CAGA-GFP TGF-b/SMAD3 reporter, GFP fluorescence, 18 h; TGF-beta stimulated, 500 pg/mL final; Potency, µM (titrated, usually from 46.1 µM), hits mostly inhibitors; 410,000 compounds, 1.2% hits; further: nearly all actives have a fitted effect of over 65% in size
#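 Inhibition was scored as loss of TGF-beta-induced (500 pg/mL final, 18 hours, 37 degrees C) GFP in HEPG2 cells carrying a CAGA-GFP reporter, in DMEM with 1% FBS. Well GFP was summed per cell; Activity was normalised to unstimulated and stimulated DMSO wells, then concentration-response fitting.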
# HepG2 tox: HepG2 cytotoxicity, counter-screen for TGF-b inhibitors; HepG2 CAGA-GFP viability, ATP luminescence, 18 h; Potency, µM (top dose mostly 46.1 µM), most hits filed as cytotoxic; 410,000 compounds, 0.76% hits; AID 588856
#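 HepG2 CAGA-GFP cells (1000/well, DMEM with 1% FBS) received compound, then TGF-beta at 500 pg/mL final, and were incubated 18 hours at 37 degrees C. Viability was read by CellTiter-Glo luminescence. Media-only wells were set as complete cell-killing and DMSO as no toxicity.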
# ATXN viability: reduces viability in counter-screen for ATXN expression inhibitors | S2 cells (HEK-293 line with an ATXN2-luciferase reporter) viability, CellTiter-Fluor protease fluorescence, 24 h | Potency, µM (doses to about 56.7 µM), hits mostly cytotoxic | 400,000 compounds, 0.49% hits; further: nearly all actives have a fitted effect of over 40% in size
# RORgamma inh: inhibitors of mouse ROR gamma transcriptional activity. 310,000 compounds, 5.4% hits. Potency, µM (highest dose often 53.6 µM), usual class: inhibitors. P51450. Drosophila S2 Gal4-RORgamma UAS-luciferase reporter, 20 h; further: nearly all actives have a fitted effect of over 60% in size
# Target sequence (P51450 whole entry, looked up, the tested form may be a part): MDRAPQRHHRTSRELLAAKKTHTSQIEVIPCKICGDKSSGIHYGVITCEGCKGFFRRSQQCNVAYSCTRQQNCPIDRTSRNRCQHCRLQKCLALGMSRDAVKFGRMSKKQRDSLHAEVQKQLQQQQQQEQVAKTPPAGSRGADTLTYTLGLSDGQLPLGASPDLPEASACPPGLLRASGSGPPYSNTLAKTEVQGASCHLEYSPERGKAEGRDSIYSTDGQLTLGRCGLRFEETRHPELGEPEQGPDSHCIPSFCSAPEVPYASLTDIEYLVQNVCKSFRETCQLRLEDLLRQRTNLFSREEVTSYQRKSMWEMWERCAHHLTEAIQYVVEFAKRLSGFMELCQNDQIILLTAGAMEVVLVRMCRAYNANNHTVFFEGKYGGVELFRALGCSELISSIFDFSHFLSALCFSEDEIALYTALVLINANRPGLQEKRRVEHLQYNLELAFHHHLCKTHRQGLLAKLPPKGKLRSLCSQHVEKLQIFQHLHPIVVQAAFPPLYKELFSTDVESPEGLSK
#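 Stable Schneider cell line, Gal4 DNA-binding domain fused to ROR gamma, UAS-luciferase. Cmpd 1 hr RT → CuSO4 700 uM final → 20 hr RT → luciferase reagent 10 min → luminescence.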
# ATXN2 expr inh: inhibitors of ATXN2 expression | 360,000 compounds, 0.72% hits | HEK-293 ATXN2-luciferase reporter, luminescence, 24 h | Potency, µM (doses to about 57 µM), most hits filed as inhibitors | AID 1745845; further: nearly all actives have a fitted effect of over 55% in size
#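 qHTS (up to 57 uM final) was run with 24 h compound exposure of reporter cells at 37 °C. Each well was multiplexed: SteadyGlo luminescence measured ATXN2-luciferase expression after a fluorogenic Gly-Phe-AFC viability readout (25 uM final).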
# Gal4-VP16 FLuc: inhibits Gal4-VP16 luciferase reporter, ROR gamma counter-screen. Drosophila S2 Gal4-VP16 UAS-luciferase, luminescence, 20 h. Potency, µM (highest dose often 53.6 µM), most hits filed as inhibitors. 310,000 compounds, 3.5% hits;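 further: Gal4-VP16 expression switched on by copper sulfate through the metallothionein promoter; nearly all actives have a fitted effect of over 50% in size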
# Numbers stand for hits; - = inactive; ? = inconclusive; . = no result given; [ ] = dose if it differs, or a comment. Rows were chosen to be rich in hits. Some 6.3% of all compounds tested hit in one or more screens of this group. The call rests on the fitted dose curve; in most records, active means well fitted curve in the direction sought with a large enough effect; inconclusive means small, poorly fitted or top-dose-only effect, or another doubt; inactive means no such curve, though single readings can be large; an effect the other way counts as inactive or inconclusive.
SMILES,TGFb SMAD3 inh,HepG2 tox,ATXN viability,RORgamma inh,ATXN2 expr inh,Gal4-VP16 FLuc
Cc1cccc(NC(=S)NC(=O)CC2CC(C)(C)OC2=O)c1 (configuration not stated),-,-,-,11µM,.,-
COc1ccc(Cl)cc1C(=O)NNC(=S)NC(=O)c1ccc(F)c(F)c1,-,-,-,7.08µM,-,11.2µM
N=c1ccn(Cc2ccc(Cl)cc2)cc1,?,-,-,-,?,-
Cc1ccc(C(=O)/C=C/C(=O)O)cc1,?,-,-,11.2µM,.,7.94µM
CCCNC(=O)CN1C(=O)CSc2ccc(S(=O)(=O)N3CCC(C)CC3)cc21,-,-,-,.,-,.
CCOc1ccccc1-c1nnc2n1N=C(c1cc(OC)ccc1OC)CS2,.,.,.,-,.,-
CS(=O)(=O)c1ccccc1-c1nnc(NC(=O)c2ccc(S(=O)(=O)N3CCCC3)cc2)o1,-,-,-,.,-,.
Cc1cccnc1NC(=S)Nc1ncccc1C,-,-,-,?,-,-
Cc1cc(NC(=O)c2ccc3c(c2)C(=O)N(C2CCCCC2)C3=O)no1,-,-,-,-,-,-
CCCCNC(=S)NNC(=O)c1ccco1,-,-,-,12.6µM,-,?
COc1cc(CNC(=O)C2CCCCN2S(=O)(=O)c2ccc(F)cc2)cc(OC)c1OC (configuration not stated),-,-,-,.,-,.
CN(c1ccc(Cl)cc1)c1cc(=O)n(C)c2ccccc12,-,-,-,-,-,-
Cc1sc2nc(SCC(=O)N3CCOCC3)[nH]c(=O)c2c1-c1ccccc1,-,-,-,-,-,-
O=C(N/N=C\c1c(O)ccc2ccccc12)c1ccc(Cn2cccn2)o1,-,-,-,2.51µM,3.55µM,12.6µM
CN1CCN(C2=C(NS(=O)(=O)c3cccs3)C(=O)c3ccccc3C2=O)CC1,?,-,-,-,?,-
Cc1ccc(NC(=O)CC2SC(=NC3CCCCC3)NC2=O)cc1 (configuration not stated),-,-,-,-,-,-
CCS(=O)(=O)c1ccc(OC)c(N=Nc2ccc(O)c3ncccc23)c1,-,-,-,1µM,-,?
C/C(=N\NC(=S)Nc1ccccc1C)C1Cc2ccccc2C(=O)O1 (configuration not stated),-,-,-,2.82µM,-,?
C#CCN(C[C@@H]1[C@@H](OC(=O)NC2CC2)[C@@H](OC(=O)NC2CC2)Cn2c(=O)n(CCCCCC)c(=O)n21)S(=O)(=O)c1ccc(C)cc1,-,-,?,.,-,.
Oc1ccc(CN2CCCc3ccccc32)c2cccnc12,?,-,?,7.9µM,-,13µM
OC[C@@H]1[C@@H](c2ccc(Cl)cc2)C(c2ccc(F)cc2)=NN1c1ccccc1,?,-,.,-,-,?
O=C(Nc1ccccc1N1CCOCC1)c1ccco1,-,-,-,-,-,-
CCCCNC(=S)N(C)/N=C/c1ccc(OCC(=O)Nc2c(C)cc(C)cc2C)c(OC)c1,-,-,-,-[10 µM],-,-
O=C1CC(SCc2nc3ccccc3[nH]2)C(=O)N1c1cccc(Cl)c1 (configuration not stated),-,-,-,10µM,-,13µM
OC[C@H]1O[C@@H](n2cnc3cncnc32)[C@H](O)[C@@H]1O,.,.,.,7.1µM,.,3.2µM
SMILES,TGFb SMAD3 inh,HepG2 tox,ATXN viability,RORgamma inh,ATXN2 expr inh,Gal4-VP16 FLuc
O=C(N/N=C/c1ccc(Cl)cc1)c1ccc2c(c1)OCO2,?,-,-,-,-,-
NC(=O)CC(NC(=O)c1ccccc1)c1ccc(N2CCN(c3ccc(F)cc3)CC2)c([N+](=O)[O-])c1 (configuration not stated),?,-,?,-,-,22µM
O=C1c2ccc3c4c(ccc(c24)C(=O)N1CCCCO)C(=O)N(CCCCO)C3=O,2.5µM,3.2µM,?,8.9µM,?,-[10 µM]
C=CCN1C(=O)N/C(=C/c2ccc(C)o2)C1=O,-,-,-,5.62µM,.,5.01µM
COc1ccccc1C(=O)N1CCOc2ccc(C(C)(O)CCn3cccn3)cc2C1 (configuration not stated),.,.,-,.,.,.
NC(Cc1ccc(C(F)(F)F)cc1)c1csc(Nc2cc(NCc3ccco3)ncn2)n1 (configuration not stated),?,20µM,25.1µM,.,14.1µM,.
Nc1c(Br)cc(/C=C/c2ccnc3ccccc23)cc1Br,?,-,.,.,.,.
CC(C)=CCCC1(C)C=Cc2c(c(C)cc3c2[nH]c2cc(O)ccc23)O1 (configuration not stated),11µM,11µM,28µM,-,?,?
S=C1NCN(Cc2ccco2)CN1,?,-,.,-,-,-
O=c1[nH]nc(Sc2ncnc3sccc23)n1CCc1ccccc1,-,-,-,16µM,-,?
Cc1cc(C)cc(N(CC(=O)NCc2ccccc2Cl)S(=O)(=O)c2c(C)noc2C)c1,?,-,?,.,-,.
Cc1cc(NC(=O)c2c(-c3ccccc3Cl)noc2C)no1,-,-,-,-,-,-
COC(=O)c1cc(NC(=S)NC(=O)c2ccccc2)ccc1N1CCOCC1,-,-,-,18µM,-,?
CC(C)n1c(O)c(N=NC(=O)CNC(=O)CCc2ccccc2)c2ccccc21,-,-,-,-,.,-
Cc1ccccc1N=Nc1ccc(N=Nc2c(O)ccc3ccccc23)c(C)c1,.,.,-,-[10 µM],-,-
CCOc1ccc(NC(=S)N/N=C(\C)Cc2ccc(OC)cc2)cc1,?,-,-,-[10 µM],-,?
COc1cc(C(=O)NCC2CCCO2)cc(Br)c1OCc1ccccc1 (configuration not stated),-,-,-,.,-,.
COc1cccc(C2=NN(C(=O)c3ccco3)C(O)(C(F)(F)F)C2)c1 (configuration not stated),-,-,-,5.6µM,-,?
CC1CCN(c2nc(/C=C/c3ccccc3)nc3ccccc23)CC1,?,-,-,16µM,-,?
Nc1ccc(N2CCCCC2)c2nonc12,13µM,-,-,-,.,-
Cc1ccc(S(=O)(=O)Nc2cc(C)cn(Cc3ccccc3)c2=O)cc1,-,-,-,?,-,14µM
N#C/C(=C(/O)c1ccc([N+](=O)[O-])cc1)c1nnc2n1CCCCC2,-,-,-,17.8µM,-,?
OC[C@@H]1[C@@H](c2ccccc2)C(c2ccc(F)cc2)=NN1c1ccccc1,10µM,-,.,-,-,?
O=C(c1ccoc1)N1CCN(c2cc(-c3ccco3)nc3cc(-c4ccccc4)nn23)CC1,?,-,?,.,25µM,.
COc1ccc(CCNc2nc3ccccc3c3nc(-c4cccc(C)c4)nn23)cc1OC,-,-,.,.,.,.
COc1ccc(C2C=C(C34CC5CC(CC(C5)C3)C4)NC(=S)N2)cc1 (configuration not stated),?,-,-,0.79µM,-,1.6µM
Fc1cc(Cl)ccc1NC1=NCCCCC1,-,-,-,-,-,-
CC(Sc1nc2ccccc2s1)C(=O)Nc1nnc(C(C)C)s1 (configuration not stated),?,-,-,2.8µM,-,?
